Test [1] has as its target Lysosomal acid glucosylceramidase (Homo sapiens) (UniProt P04062). Description: Glucocerebrosidase-p2 (AID 348; in the data active means potency below about 10 µM; further: potency means the concentration at half of the fitted maximal effect). The following applies: purified GBA, blue fluorogenic substrate, 40 min. In short, it runs like this: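 Normal human glucocerebrosidase (0.2 nM) with blue fluorogenic substrate (80 uM final) in citrate/phosphate pH 5.9 with 10mM sodium taurocholate, 0.01% tween-20; 40 min RT, NaOH/glycine stop; fluorescence Ex 365/Em 440; AC50 from a titration from 0.6 nM upwards.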

A short description of test [2]: NFAT Signaling Pathway (AID 444).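 Further: carbachol stimulus at about its EC50 of 1 µM final; on the % scale 0 is the no-effect control and ±100 the full control effect.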 The note with it: Jurkat NFAT-bla M1, carbachol, beta-lactamase ratio, 5 h; at 7.69 µM (top of the series) unless noted. A digest of the protocol: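 Jurkat cells with NFAT-driven β-lactamase reporter and co-expressed M1 receptor, stimulated with carbachol (final 1 uM, ~EC50), compound titration, 5 h at 37 °C. CCF4 loaded 1 h at RT; 460/530 nm ratio gave %activity and AC50.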

The nature of test [3]: Stat Signaling Pathway (AID 446).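 Further: ME-180 cervical cancer cells given 40 pM IL-6 alongside compound; SIE-controlled beta-lactamase reporter measured as 460/530 nm FRET emission ratio; on the % scale 0 is the no-effect control and ±100 the full control effect.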 The following applies: ME-180 SIE beta-lactamase reporter, IL-6 stimulated, 5 h; at 7.69 µM (top of the series) unless noted. In short, it runs like this: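 Compound effects on IL-6-induced STAT reporter activity were measured in ME-180 cells. After overnight culture, cells were co-treated with 40 pM IL-6 for 5 hrs before beta-lactamase substrate loading at room temperature.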

Test [4] concerns the target Glucocorticoid receptor (Homo sapiens) (UniProt P04150). Description: GR-GFP Redistribution (AID 450;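 active means compounds whose dose series gives a full or clear partial fitted curve of increased nuclear translocation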; further: potency means the concentration at half of the fitted maximal effect). The following applies: U2OS GR-GFP nuclear translocation, laser cytometry, 2 h.
The target is the same in test [5]. As to the kind of experiment: GR-EFC Redistribution (AID 451; calls by dose curve; further: potency means the concentration at half of the fitted maximal effect). The following applies: CHO-K1 GR-EFC translocation, beta-gal luminescence, 2 h. In short, it runs like this:
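CHO-K1 cells expressing nuclear EA and GR-ED fragments of b-gal; compounds titrated up to 46 uM final, 2 h at 37 C. GR nuclear translocation read as complemented b-gal luminescence after 1 h RT detection.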

Test [6] concerns the target 3',5'-cyclic-AMP phosphodiesterase 4B (Homo sapiens) (UniProt Q07343). Description: qHTS Assay for Inhibitors of PDE-IV (AID 607; active means well fitted activation curve with a large enough effect in the main read-out, with a control signal flat, not every such curve was filed as active; further: % of control where 0% means no effect). The note with it: HEK293 ACTOne CNG channel cells, membrane potential fluorescence; series mostly up to 22.9 µM. In short, it runs like this:
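ACTOne HEK293 cells carry a modified cAMP-gated CNG channel and express endogenous PDE4; plated 1000 cells/well, compounds up to 22.9 uM final. Membrane-potential dye fluorescence (ex 535/em 590) was read; parental cells received 10 uM forskolin + 100 uM RO 20-1724.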
Background: qHTS replaces the single test concentration by a dilution series.

Test [7] concerns the target Cytochrome P450 3A4 (Homo sapiens) (UniProt P08684). As to the kind of experiment: qHTS Assay for Activators of Cytochrome P450 3A4 (AID 885; active means well fitted curve in the direction sought with a large enough effect; an effect the other way counts as inactive or inconclusive; further: nearly all actives have a fitted effect of over 65% in size). The note with it: recombinant CYP3A4, Luciferin-PPXE luminescence, 60 min; series mostly up to 11.4 µM. A digest of the protocol: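 CYP3A4 activity: Luciferin-PPXE O-dealkylation, 25uM substrate, 200mM KPO4, RT throughout. Read-out is luciferase luminescence; higher values reflect activation.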

The nature of test [8]: qHTS Assay for Identification of Small Molecule Agonists for Hypoxia Response Element Signaling Pathway (AID 914; active means well fitted activation curve with a large enough effect in the signal ratio, with a control signal flat, not every such curve was filed as active; the % refers to the signal ratio; further: potency means the concentration at half of the fitted maximal effect; on activation: % of control where 0% means no effect). The note with it: ME-180 (cervical carcinoma) HRE-bla reporter, beta-lactamase ratio, CoCl2, 17 h; activation: stronger effect = higher value. A digest of the protocol: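 HRE-bla ME-180 cells, overnight plating in Opti-MEM with 0.5% dialyzed FBS; cpd titration + EC50 CoCl2, 17 h, 37 degrees Celsius; CCF4 2.5 h RT; 460/530 nm ratio; AC50.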

Test [9] deals with Cytochrome P450 1A2 (Homo sapiens) (UniProt P05177). As to the kind of experiment: p450-cyp1a2 (AID 410; calls by dose curve; further: potency means the concentration at half of the fitted maximal effect). The following applies: recombinant CYP1A2, luciferin-ME demethylation, luminescence; series mostly up to 11.4 µM. A digest of the protocol: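 Read-out is luminescence from luciferin produced by CYP1A2 demethylation of Luciferin-ME (100uM, at Km). Detection reagent stopped the 60 min NADPH-dependent reaction; signals were normalized to 57 uM furafylline.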
Chain of Cytochrome P450 1A2 (Homo sapiens) (P05177 whole entry, looked up): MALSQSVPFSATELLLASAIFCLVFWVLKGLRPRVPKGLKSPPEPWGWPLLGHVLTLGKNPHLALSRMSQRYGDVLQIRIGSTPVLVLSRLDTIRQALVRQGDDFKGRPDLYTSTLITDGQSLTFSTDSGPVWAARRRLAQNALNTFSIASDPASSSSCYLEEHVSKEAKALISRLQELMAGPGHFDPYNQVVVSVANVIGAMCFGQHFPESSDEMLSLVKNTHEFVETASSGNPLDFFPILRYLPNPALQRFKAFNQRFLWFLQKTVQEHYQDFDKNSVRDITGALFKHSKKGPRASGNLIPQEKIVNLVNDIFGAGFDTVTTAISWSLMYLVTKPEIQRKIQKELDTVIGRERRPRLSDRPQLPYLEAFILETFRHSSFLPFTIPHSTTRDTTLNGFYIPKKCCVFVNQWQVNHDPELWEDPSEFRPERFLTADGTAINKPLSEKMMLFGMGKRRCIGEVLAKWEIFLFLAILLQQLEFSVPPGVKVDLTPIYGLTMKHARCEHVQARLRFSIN

For test [10], the target named is Mitogen-activated protein kinase 10 (Mus musculus) (UniProt Q61831). As to the kind of experiment: JNK3 AlphaScreen Assay (AID 530).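 Further: kinase came from lysate of stimulated human HepG2 cells; signal reports phosphorylation of biotinylated GST-cJun 1-79 at Ser73 with 10 µM ATP; on the % scale 0 is the no-effect control and ±100 the full control effect.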 The note with it: JNK3 lysate, c-Jun phosphorylation; series mostly up to 11.4 µM. In short, it runs like this:
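HepG2 lysate (IL-1b/TNFa pre-activated) + biotin-GST-cJun 1-79 + anti-pSer73 cJun; cpd titration, 15 min RT; ATP 10 uM start; Tris pH 7.6, MgCl2, DTT, vanadate; beads in EDTA buffer; AlphaScreen.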

Test [11] deals with Cytochrome P450 3A4 (Homo sapiens) (UniProt P08684). Description: qHTS Assay for Inhibitors and Substrates of Cytochrome P450 3A4 (AID 884; active means well fitted curve in the direction sought with a large enough effect; an effect the other way counts as inactive or inconclusive; further: on the % scale 0 is the no-effect control and ±100 the full control effect; nearly all actives have a fitted effect of over 50% in size). The note with it: recombinant CYP3A4, Luciferin-PPXE luminescence; series mostly up to 57.1 µM. A digest of the protocol: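 Luminescent readout of luciferin produced by CYP3A4 (20 nM) dealkylation of Luciferin-PPXE, 25 uM (its KM). NADPH-driven reaction ran 60 min at RT after 10 min compound preincubation; data scaled to 57 uM ketoconazole as 100% inhibition.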
Chain of Cytochrome P450 3A4 (Homo sapiens) (P08684 whole entry, looked up): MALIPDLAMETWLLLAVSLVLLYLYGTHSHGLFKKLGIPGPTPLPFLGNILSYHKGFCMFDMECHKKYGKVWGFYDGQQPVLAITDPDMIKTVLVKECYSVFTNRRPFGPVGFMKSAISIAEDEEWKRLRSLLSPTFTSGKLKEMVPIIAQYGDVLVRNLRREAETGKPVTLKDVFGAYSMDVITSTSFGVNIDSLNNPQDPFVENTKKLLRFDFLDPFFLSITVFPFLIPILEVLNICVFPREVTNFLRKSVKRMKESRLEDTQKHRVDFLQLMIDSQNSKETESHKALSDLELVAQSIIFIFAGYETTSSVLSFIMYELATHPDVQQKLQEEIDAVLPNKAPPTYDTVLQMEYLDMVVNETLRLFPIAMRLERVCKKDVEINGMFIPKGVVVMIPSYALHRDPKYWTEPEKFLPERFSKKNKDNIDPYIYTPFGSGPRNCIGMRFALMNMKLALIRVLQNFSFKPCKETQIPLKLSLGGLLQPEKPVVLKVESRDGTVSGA

The target of test [12] is Cytochrome P450 2C9 (Homo sapiens) (UniProt P11712). As to the kind of experiment: qHTS Assay for Inhibitors and Substrates of Cytochrome P450 2C9 (AID 883; active means well fitted curve in the direction sought with a large enough effect; an effect the other way counts as inactive or inconclusive; further: potency means the concentration at half of the fitted maximal effect; nearly all actives have a fitted effect of over 60% in size). The following applies: recombinant CYP2C9, luciferin-H luminescence, 60 min; series mostly up to 11.4 µM. In short, it runs like this: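 Human CYP2C9 (10nM) with Luciferin-H at 100uM (its KM) in 25mM KPO4; compound preincubated 10 min at 37C, then NADPH regeneration for 60 min at 37C. Luciferin read by luminescence after detection reagent; normalized to 57uM sulphaphenazole as full inhibition.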
Chain of Cytochrome P450 2C9 (Homo sapiens) (P11712 whole entry, looked up): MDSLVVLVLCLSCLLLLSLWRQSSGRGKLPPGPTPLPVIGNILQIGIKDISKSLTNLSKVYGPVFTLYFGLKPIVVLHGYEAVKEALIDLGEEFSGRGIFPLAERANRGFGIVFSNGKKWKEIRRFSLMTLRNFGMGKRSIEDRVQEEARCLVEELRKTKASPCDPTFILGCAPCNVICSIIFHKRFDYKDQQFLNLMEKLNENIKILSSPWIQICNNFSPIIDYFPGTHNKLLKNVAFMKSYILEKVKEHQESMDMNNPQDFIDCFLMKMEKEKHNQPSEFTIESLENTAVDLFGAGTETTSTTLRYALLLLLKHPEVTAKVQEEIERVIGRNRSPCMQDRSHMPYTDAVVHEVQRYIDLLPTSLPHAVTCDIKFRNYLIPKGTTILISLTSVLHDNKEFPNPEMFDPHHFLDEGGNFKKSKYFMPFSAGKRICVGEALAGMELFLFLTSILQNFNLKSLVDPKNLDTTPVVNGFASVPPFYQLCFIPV

The target in test [13] is Cytochrome P450 2D6 (Homo sapiens) (UniProt P10635). As to the kind of experiment: qHTS Assay for Inhibitors and Substrates of Cytochrome P450 2D6 (AID 891; active means well fitted curve in the direction sought with a large enough effect; an effect the other way counts as inactive or inconclusive; further: potency means the concentration at half of the fitted maximal effect; nearly all actives have a fitted effect of over 60% in size). The note with it: recombinant CYP2D6, luciferin-ME EGE luminescence; series mostly up to 11.4 µM. A digest of the protocol: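 Luminescent read-out of luciferin formed by 5 nM human CYP2D6 demethylating 30 uM Luciferin-ME EGE (Km level) over 60 min at room temperature after NADPH regeneration addition. Data normalized to full inhibition by 1.43 uM quinidine.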
Chain of Cytochrome P450 2D6 (Homo sapiens) (P10635 whole entry, looked up): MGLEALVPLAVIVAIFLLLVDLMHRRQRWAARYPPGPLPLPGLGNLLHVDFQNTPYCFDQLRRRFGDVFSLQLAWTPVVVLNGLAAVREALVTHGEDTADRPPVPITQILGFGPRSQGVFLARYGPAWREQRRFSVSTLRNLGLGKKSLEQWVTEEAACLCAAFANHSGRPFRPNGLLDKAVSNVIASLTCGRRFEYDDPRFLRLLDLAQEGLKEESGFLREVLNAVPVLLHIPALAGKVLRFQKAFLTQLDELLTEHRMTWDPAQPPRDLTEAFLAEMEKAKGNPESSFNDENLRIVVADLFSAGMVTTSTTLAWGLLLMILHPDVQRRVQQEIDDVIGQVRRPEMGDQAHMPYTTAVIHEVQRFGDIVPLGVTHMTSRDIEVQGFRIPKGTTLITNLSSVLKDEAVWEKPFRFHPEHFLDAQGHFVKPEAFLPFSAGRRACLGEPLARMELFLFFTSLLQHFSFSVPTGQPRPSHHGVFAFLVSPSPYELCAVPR

Test [14] addresses Cytochrome P450 2C19 (Homo sapiens) (UniProt P33261). As to the kind of experiment: qHTS Assay for Inhibitors and Substrates of Cytochrome P450 2C19 (AID 899; active means well fitted curve in the direction sought with a large enough effect; an effect the other way counts as inactive or inconclusive; further: potency means the concentration at half of the fitted maximal effect; nearly all actives have a fitted effect of over 60% in size). The following applies: recombinant CYP2C19, luciferin-H EGE luminescence; series mostly up to 11.4 µM. A digest of the protocol:
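5 nM human CYP2C19 with 10uM Luciferin-H EGE (at KM) in 50mM KPO4, compound preincubated 10 min at 37C, then NADPH regeneration for 60 min at 37C. Luciferin read by luminescence after detection reagent; normalized to 57uM ketoconazole as full inhibition.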

Molecules are shown by their SMILES. Unmarked numbers belong to inactive results. Results filed as inconclusive are left out. Calls of active or inactive are those of the source. Unless noted, the call rests on the fitted dose curve; in most records, active means well fitted curve in either direction with a large enough effect (not every such curve was filed as active); inconclusive means small, poorly fitted or top-dose-only effect, or another doubt; inactive means flat fitted curve, though single readings scatter.

Chain of Glucocorticoid receptor (Homo sapiens) (P04150 whole entry, looked up): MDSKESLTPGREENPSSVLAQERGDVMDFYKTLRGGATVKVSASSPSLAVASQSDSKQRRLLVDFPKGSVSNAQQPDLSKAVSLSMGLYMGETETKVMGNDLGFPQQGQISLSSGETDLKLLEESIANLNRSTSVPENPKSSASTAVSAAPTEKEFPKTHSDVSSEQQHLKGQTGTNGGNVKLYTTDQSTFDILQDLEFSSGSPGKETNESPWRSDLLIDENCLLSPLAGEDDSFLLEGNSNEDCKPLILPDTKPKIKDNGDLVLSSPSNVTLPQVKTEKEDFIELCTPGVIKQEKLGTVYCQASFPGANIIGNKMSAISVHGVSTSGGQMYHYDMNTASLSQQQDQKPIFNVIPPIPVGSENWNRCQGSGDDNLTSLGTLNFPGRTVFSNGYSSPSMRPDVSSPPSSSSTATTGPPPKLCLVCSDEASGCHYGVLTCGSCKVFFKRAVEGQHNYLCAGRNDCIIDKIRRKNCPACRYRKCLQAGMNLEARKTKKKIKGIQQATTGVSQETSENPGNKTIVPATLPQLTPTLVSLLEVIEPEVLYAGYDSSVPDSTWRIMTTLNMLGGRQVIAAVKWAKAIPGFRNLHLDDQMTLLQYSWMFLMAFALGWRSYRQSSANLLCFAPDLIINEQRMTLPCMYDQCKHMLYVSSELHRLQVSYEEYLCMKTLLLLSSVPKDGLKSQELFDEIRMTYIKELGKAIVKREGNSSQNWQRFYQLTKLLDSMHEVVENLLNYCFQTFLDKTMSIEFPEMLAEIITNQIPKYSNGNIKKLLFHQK
Chain of 3',5'-cyclic-AMP phosphodiesterase 4B (Homo sapiens) (Q07343 whole entry, looked up): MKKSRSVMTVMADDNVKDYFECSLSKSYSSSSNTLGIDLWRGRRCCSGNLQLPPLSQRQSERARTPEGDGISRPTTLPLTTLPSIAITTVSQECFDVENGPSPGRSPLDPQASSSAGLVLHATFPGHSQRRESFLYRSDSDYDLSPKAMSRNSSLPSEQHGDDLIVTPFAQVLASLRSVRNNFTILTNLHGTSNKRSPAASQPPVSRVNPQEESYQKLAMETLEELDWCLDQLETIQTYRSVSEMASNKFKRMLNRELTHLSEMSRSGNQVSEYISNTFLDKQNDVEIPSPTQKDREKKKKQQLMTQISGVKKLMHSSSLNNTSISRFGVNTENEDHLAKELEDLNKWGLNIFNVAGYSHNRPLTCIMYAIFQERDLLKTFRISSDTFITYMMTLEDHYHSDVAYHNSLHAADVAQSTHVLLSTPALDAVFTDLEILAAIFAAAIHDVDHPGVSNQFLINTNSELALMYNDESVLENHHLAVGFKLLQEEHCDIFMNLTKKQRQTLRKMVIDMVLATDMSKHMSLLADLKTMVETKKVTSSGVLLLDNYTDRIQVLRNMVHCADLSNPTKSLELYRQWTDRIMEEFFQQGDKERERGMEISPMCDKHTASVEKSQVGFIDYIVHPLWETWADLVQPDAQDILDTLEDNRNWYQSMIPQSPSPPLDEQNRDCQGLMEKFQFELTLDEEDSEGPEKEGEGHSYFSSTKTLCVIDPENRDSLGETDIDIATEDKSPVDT
Chain of Lysosomal acid glucosylceramidase (Homo sapiens) (P04062 whole entry, looked up): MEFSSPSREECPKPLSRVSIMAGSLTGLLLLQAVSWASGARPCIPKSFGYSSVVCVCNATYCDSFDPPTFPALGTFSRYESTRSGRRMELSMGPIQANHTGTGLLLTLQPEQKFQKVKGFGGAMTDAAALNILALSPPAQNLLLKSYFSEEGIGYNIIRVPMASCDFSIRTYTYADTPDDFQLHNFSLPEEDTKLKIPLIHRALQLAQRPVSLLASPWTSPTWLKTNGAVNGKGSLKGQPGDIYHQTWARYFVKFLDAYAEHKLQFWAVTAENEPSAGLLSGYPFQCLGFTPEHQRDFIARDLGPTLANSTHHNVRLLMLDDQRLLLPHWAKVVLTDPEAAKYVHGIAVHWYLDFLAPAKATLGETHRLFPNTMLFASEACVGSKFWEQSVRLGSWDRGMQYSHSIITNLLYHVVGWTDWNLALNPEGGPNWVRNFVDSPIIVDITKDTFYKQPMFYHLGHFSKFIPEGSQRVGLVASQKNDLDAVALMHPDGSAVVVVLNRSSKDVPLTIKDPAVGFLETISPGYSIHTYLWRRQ
Chain of Cytochrome P450 2C19 (Homo sapiens) (P33261 whole entry, looked up): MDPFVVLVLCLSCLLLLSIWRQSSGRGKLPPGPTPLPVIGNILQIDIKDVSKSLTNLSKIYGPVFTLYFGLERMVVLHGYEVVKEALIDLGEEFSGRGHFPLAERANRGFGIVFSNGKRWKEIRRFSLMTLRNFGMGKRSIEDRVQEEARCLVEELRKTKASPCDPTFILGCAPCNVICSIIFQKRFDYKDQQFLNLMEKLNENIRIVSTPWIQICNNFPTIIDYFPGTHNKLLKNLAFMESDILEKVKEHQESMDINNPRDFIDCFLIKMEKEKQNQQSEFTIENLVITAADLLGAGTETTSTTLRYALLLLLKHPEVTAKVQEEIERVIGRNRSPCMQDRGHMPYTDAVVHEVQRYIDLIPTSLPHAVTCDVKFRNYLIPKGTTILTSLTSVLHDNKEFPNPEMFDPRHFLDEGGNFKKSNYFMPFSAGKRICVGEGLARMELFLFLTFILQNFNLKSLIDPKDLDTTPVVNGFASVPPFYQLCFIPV

In the case of `O=c1c(CCc2ccccc2)nc2cnc(Oc3ccccc3)nc2n1C[C@H]1CCCO1`, the figures for the Potency in test [1], in [4] and in test [5] were over 11.4 µM, over 9.22 µM and over 46 µM, respectively. Further, the activity change, negative = inhibition in [2] is -10.8%. Further, in test [3], the activity, negative = inhibition is -18.9%. The Potency result in test [6] and in test [7] was “inactive” each time. Also, the activation in test [8] was -12.6%.

For `CN1CCN(c2ncc3nc(-c4ccc(Cl)cc4)c(=O)n(C4CC4)c3n2)CC1`, the Potency in test [1] was over 11.4 µM; in test [9] it was 15.8 µM (active); in [4] it was over 9.22 µM; in test [5] it was over 46 µM; in [8] it was 3.16 µM (active). Further, the Potency result in test [10], in test [6] and in test [11] was “inactive” each time.

Take `CN(Cc1ccccc1)Cn1ccnc1`: the Potency in [1] is over 11.4 µM; in test [4], over 46 µM; in test [5], over 9.22 µM; in test [12], 2.51 µM (active); in [13] it was 0.794 µM (active); in [14], 2 µM (active). Besides, in test [2], the activity change, negative = inhibition was -1.18%. Moreover, the activity, negative = inhibition in test [3] was 10.2%. For the same molecule, the Potency entry in test [10], in test [6] and in test [7] was “inactive” throughout.

In the case of `COC(=O)CC[C@@H](C)[C@@H]1CC[C@@H]2[C@@H]3CC[C@H]4C[C@@H](O)CC[C@@]4(C)[C@@H]3CC[C@]21C`, the Potency is over 11.4 µM in test [1], over 46 µM in [4] and over 9.22 µM in [5]. Moreover, in test [3], the activity, negative = inhibition was 23.8%. Besides, the Potency entry in test [10] and in [6] was “inactive” each time.

Turning to `O=[N+]([O-])c1ccc(S(=O)(=O)Cc2ccccc2)c([N+](=O)[O-])c1`, the Potency in [1] was over 11.4 µM; in test [5], over 9.22 µM. Further, the activity change, negative = inhibition in test [2] is -88.3% (active). The Potency result in test [10] was “inactive”.

With `Nc1ncnc2c([C@@H]3O[C@@H](CO)[C@H](O)[C@@H]3O)nsc12`, the Potency was over 11.4 µM in test [1], over 46 µM in test [4] and over 9.22 µM in [5]. In addition, in test [9], the activity change, negative = inhibition is -16.8% [at 2.29 µM]. Besides, the Potency result in test [10] and in [6] was “inactive” throughout.

Turning to `Cc1cc(Cl)nc(NC(=O)CSc2ccc(Cl)cc2)n1`, the Potency was over 11.4 µM in test [1], over 46 µM in test [4] and over 9.22 µM in test [5]. In addition, the activity change, negative = inhibition in [2] is 16.8%. Also, in test [3], the activity, negative = inhibition was 11%. For the same molecule, the Potency result in [10] and in test [6] was “inactive” each time.

Consider `FC(F)(F)c1cccc(-c2nc3nc(Cl)c(Cl)nc3[nH]2)c1`, for which the Potency in test [1] is over 11.4 µM; in test [9] it was 0.398 µM (active); in [4], over 46 µM; in [5], over 9.22 µM; in test [12], 3.98 µM (active). Also, the Potency entry in test [10], in [6] and in [7] was “inactive” each time.

In the case of `O=c1c(-c2ccc(F)cc2)nc2cnc(Oc3ccccc3)nc2n1C[C@H]1CCCO1`, the Potency in [1] was over 11.4 µM; in test [4], over 9.22 µM; in test [5] it was over 46 µM. The activity change, negative = inhibition in test [2] was -2.24%. For the same molecule, the activity, negative = inhibition in test [3] is -12.2%.

`N#CCCn1c(=O)c(-c2ccc(F)cc2)nc2cnc(Oc3ccccc3)nc21`: the Potency in test [1] is over 11.4 µM; in test [4] it was over 9.22 µM; in [5] it was over 46 µM. Also, the activity, negative = inhibition in test [3] is -5.37%. The Potency entry in test [10] and in [6] was “inactive” each time.

In the case of `NS(=O)(=O)c1ccc(N=Nc2cc3ccccc3c(C(=O)O)c2O)cc1`, the Potency is over 11.4 µM in test [1], 1 µM (active) in test [9], over 46 µM in test [4] and over 9.22 µM in test [5]. The Potency result in test [6] and in [7] was “inactive” in each case.

Take `O=C1c2ccccc2-c2cc([N+](=O)[O-])c([N+](=O)[O-])cc21`: the Potency is over 11.4 µM in test [1], 0.251 µM (active) in [9], over 46 µM in [4] and over 9.22 µM in test [5]. Besides, the Potency result in test [10] and in test [6] was “inactive” in each case.

Turning to `COc1cccc2c1[C@H](CO)N1[C@H](C#N)[C@@H]3C[C@H](C(=O)O)[C@@H]([C@@H]1C2)N3C`, the values for the Potency in [1], in test [4] and in test [5] were over 11.4 µM, over 46 µM and over 9.22 µM, respectively. In test [2], the activity change, negative = inhibition is -126% (active). For the same molecule, the Potency entry in test [10] and in test [6] was “inactive” each time.

As to `O=C1C(Cl)=C(Nc2ccc(S(=O)(=O)Nc3ccccn3)cc2)C(=O)c2ccccc21`, the Potency was over 11.4 µM in [1]; 3.16 µM (active) in test [9]; over 46 µM in [4]; over 9.22 µM in test [5]; 3.16 µM (active) in [13]; 0.794 µM (active) in test [14]. Also, the Potency result in test [10] and in [6] was “inactive” each time.

With `Cc1noc(C)c1C(=O)N1CCC[C@@]2(CCN(c3cccc(-c4ccccc4)c3)C2)C1`, the Potency in test [1] is over 11.4 µM; in [5], over 46 µM. Moreover, in [2], the activity change, negative = inhibition was -20.7%. Further, the activity, negative = inhibition in test [3] was -22.2%. The Potency result in test [10] and in test [6] was “inactive” throughout.
